KB-V1 cytotox: kills drug-selected multidrug resistant KB-V1 cells. KB-V1 MDR cells viability, CellTiter-Glo, 72 h. Potency, µM (series often up to 46.1 µM), most hits filed as cytotoxic. hit rate 3.4% among 400,000; also: % is scaled to controls: 0 for no effect and ±100 for the full control effect; nearly all actives have a fitted effect of over 60% in size
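In this primary screen, KB-V1 cells overexpressing P-gp are incubated with library compounds (lowest to highest concentration) for 72 h at 37 degrees C before a luminescent ATP viability read.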
SW480 rerep: inducers of DNA re-replication in SW480 colon cancer cells. Potency, µM (doses to about 46.1 µM), inactives show top-dose re-replication activation, actives largely listed as activators. SW480 DNA re-replication, Hoechst DNA content imaging, 48 h. AID 624297. hit rate 1.8% among 340,000; also: % of control where 0% means no effect; nearly all actives have a fitted effect of over 55% in size
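First, 250 cells per well were seeded. Next, compound or vehicle (23 nL) was pinned in, plates sat 48 hr at 37 C. Finally Hoechst was added for 40 min before fluorescence scanning.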
HT1080-NT tox: kills 2HG-producing HT-1080-NT fibrosarcoma cells; hit rate 1.6% among 360,000; AID 686970; Potency, µM (series often up to 46.1 µM), without a hit: top-dose activity, negative = less viability, hits mostly cytotoxic; HT-1080-NT fibrosarcoma viability, CellTiter-Glo ATP luminescence, 48 h;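 also: NT is the 2HG producing partner of a matched IDH1 knockdown line; 0% = DMSO-treated cells and -100% = media-only wells without cells; nearly all actives have a fitted effect of over 55% in size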
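Fibrosarcoma NT cells, 750 per well in 5% FBS RPMI, were exposed to compound for 48 hours. Viability: CellTiter-Glo luminescence.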
KB-3-1 tox: kills parental KB-3-1 adenocarcinoma cells; KB-3-1 viability, CellTiter-Glo ATP luminescence, 72 h; Potency, µM (doses to about 46.1 µM), actives largely listed as cytotoxic; hit rate 1.4% among 400,000; AID 1347075; also: % is scaled to controls: 0 for no effect and ±100 for the full control effect; nearly all actives have a fitted effect of over 60% in size
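Parental KB-3-1 viability, qHTS format: 72 h compound exposure, 37 °C; CellTiter-Glo; media-only wells and DMSO plates as controls; concentration-effect fits on corrected data.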
HT1080 IDH1KD tx: kills HT-1080 cells with IDH1 knockdown; HT-1080 IDH1 knockdown viability, ATP luminescence, 48 h; Potency, µM (titrated, usually from 46.1 µM), without a hit: at the top dose activity, negative = toxicity, actives largely listed as cytotoxic; hit rate 2% among 360,000;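 also: 0% = DMSO wells and -100% = cell-free medium wells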
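Cytotoxicity counter-line: IDH1KD HT-1080, 48 h, CellTiter-Glo. Curves classed by r2, magnitude and activity.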
MCF10A rerep: induces DNA re-replication in MCF 10a normal breast cells; MCF 10A DNA re-replication, Hoechst nuclear intensity, 48 h; Potency, µM (top dose mostly 46.1 µM), inactives show at the highest dose activity, positive = re-replication, actives largely listed as activators; hit rate 2.9% among 350,000; also: % of control where 0% means no effect; nearly all actives have a fitted effect of over 50% in size
* hit, by the source's call; i = inactive; u = inconclusive; x = no result given. Sampled rows, rich in hits. Any-hit rate of the full collection: about 7.9%. Calls follow the shape of the dose curve; as a rule, active = well fitted curve in the direction sought with a large enough effect; inconclusive = small, poorly fitted or top-dose-only effect, or another doubt; inactive = no such curve, though single readings can be large; an effect the other way counts as inactive or inconclusive. Potency is read from the fitted curve at half-maximal effect.

SMILES	KB-V1 cytotox	SW480 rerep	HT1080-NT tox	KB-3-1 tox	HT1080 IDH1KD tx	MCF10A rerep
Cc1cc2c(cc1C)N(C(=O)CCl)CC(=O)N2	u	x	u	u	23µM*	x
Cc1ccc(NC(=O)CSc2c3c(nc4ccccc24)CCCC3)cc1F	i	x	x	i	x	x
Cc1cc(N2C(=O)C(O)=C(C(=O)c3cc4ccccc4o3)C2c2cccc(Cl)c2)no1 (centres undefined)	i	u	-15%	i	-28%	u
Clc1ccc(-n2nnnc2-c2ccccc2)cc1	i	-2%	1%	i	-15%	-19%
O=C(CCC1CCCC1)Nc1ccc(C(=O)NCc2cccnc2)cc1	i	7%	5.2µM*	i	6.5µM*	u
CCOC(=O)c1ccc(-n2c(C)ccc2C)cc1	i	3%	-3%	i	2%	10%
CC(C)c1ccccc1NC(=O)Cn1c(-c2ccccc2Cl)nc2ccccc21	u	28%	-9%	i	-8%	-1%
Cc1nn(C(=O)c2ccccc2F)c(C)c1S(=O)(=O)N1CCOCC1	i	x	x	i	x	x
CCN(CC)c1ccc(NC(=O)c2cc(OC)cc(OC)c2)c(C)c1	1.2µM*	4.6µM*	3.7µM*	0.92µM*	4.6µM*	2.1µM*
O=C(Nc1ccc(N2CCCCC2)cc1)c1ccccn1	u	9%	9.2µM*	u	10µM*	u
O=C(NC12CC3CC(CC(C3)C1)C2)c1ccc(-c2ccc(Br)cc2)o1	u	u	-7%	i	u	21µM*
CCc1ccc(CNC(=O)CN2C(=O)c3cccnc3Oc3ccc(Cl)cc32)cc1	i	x	x	i	x	x
O=C(CSc1ncc2c(n1)-c1cc(Cl)ccc1N(Cc1ccccc1)S2(=O)=O)NCCc1ccccc1	i	x	x	i	x	x
CCc1nnc(NC(=O)/C=C/c2ccco2)s1	i	-11%	21%	i	20%	-2%
COc1ccc(N(C)C(=S)Nc2ccc3nc(C)c(C)nc3c2)cc1	13µM*	-10%	9%	i	26%	15%
CCCC[n+]1c(-c2ccc(Cl)cc2Cl)csc1Nc1ccccc1	u	1%	-12%	i	0%	23µM*
COC(=O)Nc1ccc2ccc3c(NC(=O)OC)ccc4ccc1c2c43	x	u	-16%	x	-27%	21µM*
O=C(NNc1ccccn1)C(=O)NNS(=O)(=O)c1ccc(Cl)cc1	18µM*	u	-21%	u	u	u
CC(Nc1nc(N2CCCCC2)nc2ccccc12)c1ccccc1 (centres undefined)	u	0%	u	11µM*	u	u
COc1cc(-c2nc3cnccn3c2Nc2c(C)cccc2C)ccc1O	i	23µM*	-21%	i	5%	16µM*
CSCC[C@H](NC(=O)C1CCN(S(=O)(=O)c2ccc(C)cc2C)CC1)c1nc2ccccc2[nH]1	23µM*	14%	-4%	i	-1%	3%
Cc1cccc(C2(c3cccc(C)c3)CC2C(=O)Nc2ccc([N+](=O)[O-])cc2O)c1 (centres undefined)	4.6µM*	u	u	21µM*	u	u
Cc1cc(C(=O)NC2CC(C)(C)Cc3c2cnn3-c2ccccc2)n(C)n1 (centres undefined)	x	3%	1%	x	-13%	-2%
CCc1cc(=O)[nH]c(SCCc2ccccc2)n1	8.2µM*	3%	12%	13µM*	3%	u
CC(C)(C)C(=O)OCc1cc(=O)n2nc(C3CCCCC3)sc2n1	i	x	x	i	x	x
COc1ccc(CCNC(=O)COC(=O)Cn2cnc3ccccc32)cc1OC	i	4%	-2%	i	10%	-6%
